Reference: PubChem BioAssay AID651871 (Sanford-Burnham Center for Chemical Genomics, 2012)
Values joined by “and” are separate entries in the source; they are usually repeats but may differ in a detail not shown here. Identical values can stand only once.

Tested on: HL-1
Assay: protection of cardiomyocytes from stress damage, SAR follow-up, cell-based, panel, H9c2 and HL-1, ATP luminescence, set 2 (AID 651871);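 note: cells exposed to stressor for 2 h before ATP readout; reference of the scale not given here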
Conditions: H9c2/HL-1 cardiomyocytes, 2-deoxyglucose stress, with 2-deoxyglucose; run 7, at 79 µM (top of the series)

Question: How did the activity (protection/inhibition) turn out when `COc1ccc2c(c1OC)C(=O)N1c3ccccc3C(=O)N(Cc3cccc(Cl)c3Cl)C21` (stereo not drawn) was run?
Answer: The activity (protection/inhibition) was 48.9% and 20.1% and -9.92%.

Question: Which activity (protection/inhibition) does the source give for `COc1ccc2nc(-c3cc(OC)c(OC)c(OC)c3)cc(C(=O)NCC(=O)Nc3ccc(C(C)=O)cc3)c2c1` here?
Answer: Its activity (protection/inhibition) is 38%.

Question: Which activity (protection/inhibition) does the source give for `CCOC(=O)c1cccc(NC(=O)CNC(=O)c2cc(-c3cc(OC)c(OC)c(OC)c3)nc3ccccc23)c1` here?
Answer: The activity (protection/inhibition) was 54.3%.
